# Results: publication PMC7819943, “Rice protein-binding microarrays: a tool to detect cis-acting elements near promoter regions in rice”
# Over roughly 39,000 sequences, “fluorescence intensity (a.u.)” has its median near 4,300; the highest 2% begin near 39,000. Many of the other results were omitted from the sample, so the highest values are more common in it than they were.
# Target: T1, OsSMF1 (Oryza sativa, UniProt Q6ZLB0 1-436)
# T1 sequence: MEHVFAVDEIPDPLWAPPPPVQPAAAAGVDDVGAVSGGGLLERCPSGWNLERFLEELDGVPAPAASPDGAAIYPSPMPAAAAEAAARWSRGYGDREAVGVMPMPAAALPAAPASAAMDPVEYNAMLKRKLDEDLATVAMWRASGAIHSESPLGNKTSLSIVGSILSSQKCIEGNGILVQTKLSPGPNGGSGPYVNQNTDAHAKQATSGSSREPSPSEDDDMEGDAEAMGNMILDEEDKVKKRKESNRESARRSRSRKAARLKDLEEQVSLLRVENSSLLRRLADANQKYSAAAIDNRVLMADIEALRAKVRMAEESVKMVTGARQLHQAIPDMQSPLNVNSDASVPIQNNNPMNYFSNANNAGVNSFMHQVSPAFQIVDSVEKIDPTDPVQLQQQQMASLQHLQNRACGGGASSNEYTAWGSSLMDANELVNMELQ
# Assay: protein-binding microarray (RPBM); PBS, 2% BSA, 51.3 ng/ul salmon testes DNA, 50 uM zinc acetate, 200 nM TF, 25 C, 1 h; high values mean tight binding
# Details: protein: recombinant; tags: N-terminal polyhistidine and DsRed monomer fusion (pET32a); chain copies: 2; label: CyDye5-dUTP incorporated in the synthesized complementary strand; 3' TTTTT single-stranded linker to array surface; dsDNA, one strand shown
# How it was run: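 The binding signal is fluorescence intensity per array feature (arbitrary units). Readings came from an Axon 4000B scanner after a washed, 2% BSA-blocked, double-stranded custom Agilent array had been incubated for 1 h at 25 °C with 200 nM protein and 50 µM zinc acetate. The protein was a Ni–NTA-purified transcription factor fused N-terminally to polyhistidine and DsRed, expressed in E. coli BL21-CodonPlus.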
row,Sequence,binding signal
1,TTAATAATAGCCATGTGCGTCATTAGACGGTAGTACGATCCGGAGTCACCTAGTGCAG,5910 fluorescence intensity (a.u.)
2,GAGCTCCGACGAGCACCTCCCTGAAGCGTGGCAGGTCGAGCGGAGTCACCTAGTGCAG,3900 fluorescence intensity (a.u.)
3,GTGCAGATCCACTGTCTGCTCATTGGGCTTATTCATGGCTCGGAGTCACCTAGTGCAG,40700 fluorescence intensity (a.u.)
4,CCAAACTAAGAGTGTTCAAGGGGAGGGGAAAAGAGAAGATCGGAGTCACCTAGTGCAG,3660 fluorescence intensity (a.u.)
5,ATCTCCATCTGGCGAGCAGAGGCCGGGGAGGGAGGGGCGCCGGAGTCACCTAGTGCAG,3870 fluorescence intensity (a.u.)
6,CTAGAGGAAGTGGGGAAGCCGACGACCCCACGTCTCGCCACGGAGTCACCTAGTGCAG,3940 fluorescence intensity (a.u.)
7,AGTAGTAGGGCGCGACACGCGTGTACGTTGCGATAGATGTCGGAGTCACCTAGTGCAG,3330 fluorescence intensity (a.u.)
8,GCCGCTGCACCGCCCCAGCCTCCTCCTCCCCACCGATGCCCGGAGTCACCTAGTGCAG,3150 fluorescence intensity (a.u.)
9,TTCTGTAACATAGGCTAACGTCAACGTGGCATTCATTTTGCGGAGTCACCTAGTGCAG,13200 fluorescence intensity (a.u.)
10,ATTGAATATAATTGGATATAAACAGTTTAAAACTATACTCCGGAGTCACCTAGTGCAG,5510 fluorescence intensity (a.u.)
11,AGAACCTTCCGCGCTTCCGTGCTCCCCACCGCCACCTCGCCGGAGTCACCTAGTGCAG,3430 fluorescence intensity (a.u.)
12,AAAATTTAATACGACGAATGTTCAAACGGTGCAAGCAAAACGGAGTCACCTAGTGCAG,45000 fluorescence intensity (a.u.)
13,TATTTAAGTCAGTACTAAAGCACACATGTACAAATTTTACCGGAGTCACCTAGTGCAG,4160 fluorescence intensity (a.u.)
14,AGATCACACACAACACGCACATCACGAACCGGACCAAACCCGGAGTCACCTAGTGCAG,3660 fluorescence intensity (a.u.)
15,TCCCGCAGGAGTTCCACCCACGTGTCATAAACCATTACAGCGGAGTCACCTAGTGCAG,12800 fluorescence intensity (a.u.)
16,ACATCCTATCCCGTGCATTGAATCAGCATTGTACAGCAAACGGAGTCACCTAGTGCAG,3370 fluorescence intensity (a.u.)
17,GGGCCTCCCCTCCTCCCTTCGCTGGCGAGAGGACGGAGACCGGAGTCACCTAGTGCAG,3400 fluorescence intensity (a.u.)
18,TGCACGCACAGCCATCCACAAGCCATGAGCCGGCGCGAGACGGAGTCACCTAGTGCAG,3640 fluorescence intensity (a.u.)
19,CAGAAAACAATAGTTATATTTAAGATGGGACGAATGGAGTCGGAGTCACCTAGTGCAG,53100 fluorescence intensity (a.u.)
20,GTTGAATTCTGTGCGTGTAAGCAGACCTGCATTGCCGTCGCGGAGTCACCTAGTGCAG,3170 fluorescence intensity (a.u.)
21,CATCTATCATATAACAACAACACAATGACACAACACTGGACGGAGTCACCTAGTGCAG,4510 fluorescence intensity (a.u.)
22,GCAAGAGATCCGAGAAGAGCAACATAACCCACAGGCCGCTCGGAGTCACCTAGTGCAG,3720 fluorescence intensity (a.u.)

row,Sequence,binding signal
1,GCACCGGTTTTGATAGTTGAGGGACTTGTTGTATCTGGTTCGGAGTCACCTAGTGCAG,29200 fluorescence intensity (a.u.)
2,TTTTCTTCTGTTCGTGTGCGTGCTCGCGCCTTTCTTGCTTCGGAGTCACCTAGTGCAG,4250 fluorescence intensity (a.u.)
3,TTATTAATATATTTAATTTAATGATCCGAGATAACATATCCGGAGTCACCTAGTGCAG,35600 fluorescence intensity (a.u.)
4,CTCCTCTCCTCTCTTCTCCACATCCACAAGAAATTTCGTACGGAGTCACCTAGTGCAG,3630 fluorescence intensity (a.u.)
5,GATGTCTTTAAAGAGGATTATATGAAATTTGAGATGAAATCGGAGTCACCTAGTGCAG,3610 fluorescence intensity (a.u.)
6,TTAGTATGTGATTAATTTAGTATTAATTATTTAACTATAACGGAGTCACCTAGTGCAG,31900 fluorescence intensity (a.u.)
7,CAACACCCGTCCGCCAGAGAAGACCATCGTGACGCCACTCCGGAGTCACCTAGTGCAG,4880 fluorescence intensity (a.u.)
8,TCATCATCAAGACTGAGTCACTGACACGTGTGCACCTATGCGGAGTCACCTAGTGCAG,27900 fluorescence intensity (a.u.)
9,GAGGGTTCTTGATGCGTGACCTGATGCGGGAGGCGTATTGCGGAGTCACCTAGTGCAG,39200 fluorescence intensity (a.u.)
10,CAACCTCCGATTTCCAAATCCAGTTGTCTTCTTCTTCCCCCGGAGTCACCTAGTGCAG,7150 fluorescence intensity (a.u.)
11,GGTTGTTCTAACAAATTGTTTATAAAACAATTTGATTTTGCGGAGTCACCTAGTGCAG,3570 fluorescence intensity (a.u.)
12,CCATTCATGCCCGTGATATCCTGGCTCCACGAGCTCTGCTCGGAGTCACCTAGTGCAG,59000 fluorescence intensity (a.u.)
13,GGGCTCCATAATAGAGTGCCACACTAGCATGTTACGATATCGGAGTCACCTAGTGCAG,3510 fluorescence intensity (a.u.)
14,GTACTACTCCCTCCGTTTCTCCCTCCGTTTCAAAATGTTTCGGAGTCACCTAGTGCAG,3220 fluorescence intensity (a.u.)
15,GAATCTACTGGGCATTTCGTCAAACAGCTCATCTGCGCCCCGGAGTCACCTAGTGCAG,3590 fluorescence intensity (a.u.)
16,CATCCCTGGTGCTCTTGGTCTCTTGGCAGCTGTGGAAGGACGGAGTCACCTAGTGCAG,43000 fluorescence intensity (a.u.)
17,CATGCAGTCAATAGTGTGACTGTAACTTAAACGGTCACACCGGAGTCACCTAGTGCAG,3750 fluorescence intensity (a.u.)
18,CACCTAGCATGCATAGGACGAGGCATTTAATTTTACTTATCGGAGTCACCTAGTGCAG,22000 fluorescence intensity (a.u.)
19,TCCGCGGCCCCGCTGGCCCACACGCATGCGTCCAAACAGCCGGAGTCACCTAGTGCAG,3940 fluorescence intensity (a.u.)
20,GAGACCGTTCTGAATTTCTGAGACTGATACATATTTGATGCGGAGTCACCTAGTGCAG,40300 fluorescence intensity (a.u.)
21,CTCACTGGTATGCTCACCACCACTTTAAGACTGTGTTTGTCGGAGTCACCTAGTGCAG,3730 fluorescence intensity (a.u.)
